# Calb FLC = C. albicans growth inhibition with fluconazole, primary screen, CaCi-2 strain, Alamar Blue fluorescence; growth inhibition, % (no concentration beside the values); hit rate 0.57% among 300,000; AID 1979, 2009; C. albicans CaCi-2 (fluconazole-resistant clinical isolate) + fluconazole, 48 h;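 active = growth inhibition above about 58% in most replicates, limit read from the data, passing the limit was not always enough; inconclusive = exactly half the replicates above a set limit; inactive = most replicates below a set limit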;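 also: all wells also contain fluconazole at 8 µg/ml as a sub-toxic cotreatment; 0% = median of DMSO wells and 100% = median of geldanamycin control wells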
# Cl transport mod = KCC2 cotransporter modulators, thallium flux, primary screen, cell-based, HEK293 KCC2, FluoZin-2 fluorescence, MLSMR; Solute carrier family 12 member 5 (Homo sapiens), Q9H2X9; KCC2 cells, thallium flux FluoZin-2 fluorescence; B-score of Tl+ flux slope (higher = more flux/activation; lower = inhibition) at 10 µM; hit rate 2.2% among 190,000; AID 1456, 2008;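 active = thallium flux slope and its plate-corrected score both differing from the plate sample mean at a set confidence after two filtering rounds, in either direction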;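 also: slope of fluorescence scaled to starting intensity during 10 to 20 s after thallium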
# Target sequence (Q9H2X9 whole entry, looked up): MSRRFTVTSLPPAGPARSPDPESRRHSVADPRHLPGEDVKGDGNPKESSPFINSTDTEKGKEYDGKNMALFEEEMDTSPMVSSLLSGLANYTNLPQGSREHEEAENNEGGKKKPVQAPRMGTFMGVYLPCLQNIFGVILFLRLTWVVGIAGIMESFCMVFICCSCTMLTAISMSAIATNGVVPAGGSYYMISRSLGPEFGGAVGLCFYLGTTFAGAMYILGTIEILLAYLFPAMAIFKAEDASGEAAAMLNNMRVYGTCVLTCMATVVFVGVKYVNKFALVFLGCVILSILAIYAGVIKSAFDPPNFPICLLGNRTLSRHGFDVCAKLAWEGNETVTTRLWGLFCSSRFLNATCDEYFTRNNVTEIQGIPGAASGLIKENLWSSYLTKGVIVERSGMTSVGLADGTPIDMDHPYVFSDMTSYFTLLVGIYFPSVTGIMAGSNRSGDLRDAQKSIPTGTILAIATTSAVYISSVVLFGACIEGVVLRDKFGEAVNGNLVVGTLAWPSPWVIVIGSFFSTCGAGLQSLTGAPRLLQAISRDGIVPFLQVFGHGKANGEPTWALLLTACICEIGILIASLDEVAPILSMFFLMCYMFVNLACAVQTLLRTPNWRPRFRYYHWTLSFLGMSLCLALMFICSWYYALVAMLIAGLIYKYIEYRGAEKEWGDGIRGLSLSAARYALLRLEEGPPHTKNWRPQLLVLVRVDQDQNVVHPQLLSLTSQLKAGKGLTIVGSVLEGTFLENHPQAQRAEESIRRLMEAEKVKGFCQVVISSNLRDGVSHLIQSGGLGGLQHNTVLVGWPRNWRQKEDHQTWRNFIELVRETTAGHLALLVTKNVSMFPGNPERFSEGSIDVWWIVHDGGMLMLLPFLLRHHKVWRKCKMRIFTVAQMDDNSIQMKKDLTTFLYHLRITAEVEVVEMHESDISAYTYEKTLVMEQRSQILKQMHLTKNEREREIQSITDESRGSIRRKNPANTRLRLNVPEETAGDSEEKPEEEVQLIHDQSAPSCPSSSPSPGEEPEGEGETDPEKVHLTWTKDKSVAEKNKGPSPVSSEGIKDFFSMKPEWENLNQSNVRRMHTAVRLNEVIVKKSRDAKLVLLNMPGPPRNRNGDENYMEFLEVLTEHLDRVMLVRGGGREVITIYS
# Efflux pump mplx = inhibitors of Candida efflux pumps in yeast, primary screen, S. cerevisiae, Nile Red, multiplex | S. cerevisiae Candida pump triplex | hit rate 0.44% among 330,000 | inhibition, % at 10 µM;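 active = plate passing quality check with inhibition over a set limit, or well fluorescence over plate mean plus 4 SD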;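 also: Nile Red retained in pooled yeast measured as flow cytometry median fluorescence; 0% = buffer negative control and 100% = Enniatin B positive control; higher means more Nile Red kept so more efflux inhibition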
# Cardio protect = cardioprotection against H2O2-induced cell death, primary screen, uHTS, H9c2 cells, ATPLite luminescence; AID 588492, 2011; protection from H2O2 cell death, % at 20 µM; H9c2 cardiomyocytes, H2O2 injury protection, 2 h; hit rate 0.63% among 360,000;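 active = compounds giving at least 50% protection of heart cells from peroxide-induced death in the single-dose screen, raw or plate-pattern-corrected value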;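 also: 0% = DMSO wells with peroxide and 100% = DMSO wells without peroxide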
# PHOSPHO1 inh = PubChem AID 1565; inhibition, % at 13.3 µM; hit rate 1.1% among 290,000; recombinant PHOSPHO1, absorbance phosphatase assay; Phosphoethanolamine/phosphocholine phosphatase (Homo sapiens), Q8TCT1; in the data active = inhibition above about 60%
# KCC2 secondary = KCC2 modulators in sodium-free buffer, confirmation, cell-based, HEK293 KCC2, thallium flux, secondary assay; normalised thallium flux (F/F0 slope) at 10 µM; FluoZin2 fluorescence; active compounds read high; shares compounds with Cl transport mod; AID 1713, 2009; hit rate 15% among 3,700;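 active = thallium flux slope above the same plate's solvent-only control mean plus 3 SD; inconclusive = the two replicate wells disagree; inactive = no significant difference from solvent-only control wells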
# KCC2 bumet counter = thallium flux persisting under bumetanide in KCC2 cells, confirmation, counter-screen for KCC2 modulator project, cell-based, HEK293 KCC2, FluoZin2, secondary assay 3; normalized thallium flux at 10 µM; hit rate 49% among 3,700; HEK293-KCC2 + bumetanide/ouabain; active compounds read high; AID 1714, 2009; shares compounds with Cl transport mod;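 active = thallium entry rate above the same plate's blocked-transporter control wells by more than 3 SD; inconclusive = the two repeat wells disagree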;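 also: raw slope of fluorescence over initial fluorescence between 10 and 20 s after thallium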
# KCC2 secondary2 = KCC2 modulators without ouabain present, confirmation, cell-based, HEK293 KCC2, thallium flux, FluoZin2, secondary assay 2; shares compounds with Cl transport mod; thallium flux FluoZin2 fluorescence; actives lie on both sides; F/F0 rise rate, 10–20 s post-thallium; normalized thallium flux at 10 µM; hit rate 23% among 3,700;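 active = thallium flux slope more than 3 SD above or below the plate's solvent-only control mean, mostly below; inconclusive = the two repeat wells disagreed; inactive = no significant shift from solvent-only controls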;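 also: raw slope with 0.1% DMSO as baseline and bumetanide as block control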
# HEK counter1 = thallium flux modulation in parental HEK cells, confirmation, counter-screen for KCC2 modulator project, cell-based, counterscreen 1; shares compounds with Cl transport mod; HEK293 parental cells, thallium flux FluoZin2, ouabain; baseline-ratio fluorescence slope, 10–20 s after thallium; thallium flux rate (normalised fluorescence) at 10 µM; hit rate 46% among 3,700; AID 1716, 2009;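 active = thallium flux rate significantly above the same plate's solvent-only control wells, beyond their mean plus 3 SD; inconclusive = the two replicate wells gave conflicting results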
# KCC2 ouabain = KCC2 inhibitors and activators, ouabain retest, confirmation, HEK-KCC2 cells; HEK293-KCC2, thallium flux FluoZin2 fluorescence; bidirectional: low = inhibitor, high = activator; hit rate 48% among 3,700; raw Tl+ flux slope (below DMSO = inhibition, above = activation) at 10 µM; shares compounds with Cl transport mod; AID 1717, 2009;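 active = thallium flux slope beyond 3 SD from same-plate DMSO control mean in most replicates, usually higher, sometimes lower; inconclusive = repeat tests gave conflicting results; inactive = no significant difference from controls in most replicates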;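 also: slope of initial-normalized fluorescence between seconds 10 and 20 after thallium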
# HEK293 Tl flux2 = native HEK Tl+ uptake effects, second counter-screen – HEK cells, counterscreen 2, counter-screen for KCC2 modulator project, confirmation | thallium flux slope at 10 µM | hit rate 33% among 3,700 | AID 1718, 2009 | shares compounds with Cl transport mod | HEK293 parental, thallium flux FluoZin-2 fluorescence slope;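 active = thallium flux slope above the same plate's solvent-control mean plus 3 SD in both duplicate wells; inconclusive = duplicate wells that disagreed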;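 also: run without ouabain in cells lacking the KCC2 cotransporter; slope of fluorescence scaled to its starting value between 10 and 20 s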
# Numbers without * were called inactive; ? = inconclusive; · = not tested or not shown. In the library only some 3.3% were active in any assay of this set; here they are far more common.
SMILES,Calb FLC,Cl transport mod,Efflux pump mplx,Cardio protect,PHOSPHO1 inh,KCC2 secondary,KCC2 bumet counter,KCC2 secondary2,HEK counter1,KCC2 ouabain,HEK293 Tl flux2
CCc1ccc([C@H]2C(C(=O)O)=C[C@@H](CC3CCCC3)N2S(=O)(=O)c2ccc(C)cc2)cc1,·,·,1,-9,·,·,·,·,·,·,·
Cc1ccc(NC2=C(N3CCOCC3)C(=O)c3ccccc3C2=O)cc1,39,·,0,-16,28,0.0055,0.005,0.026*,0.008,?,0.011
Cc1ccc2cc(C(c3nnnn3C3CCCC3)N3CCOCC3)c(=O)[nH]c2c1C (centres undefined),-6,0.93,0,-4,15,·,·,·,·,·,·
CN(c1ccccc1)S(=O)(=O)c1ccc(NC(=O)c2cccs2)cc1,1,0.14,0,6,15,·,·,·,·,·,·
Oc1ccccc1/C=N/NC(=S)NC1CC2CC1C1C=CCC21 (centres undefined),2,15*,0,13,3,0.01,0.014*,0.032,0.013*,0.032*,?
CC1CCCCN1C(=O)CSc1nnc(Cc2ccccc2)n1C (centres undefined),0,3.2*,0,13,-1,0.0055,0.0049,0.029,0.0076,0.018,0.011
COc1cc(NC(=S)NC(=O)c2ccco2)ccc1NC(=O)C(C)C,28,5.2*,0,0,43,0.0099,0.012*,0.031,0.012*,?,0.011
COc1ccc(CC(=O)N2CCN(C(=O)Cc3ccc(OC)cc3)CC2)cc1,1,1.2,0,8,11,·,·,·,·,·,·
S=C(N/N=C/c1cccs1)NC1CC2CCC1C2 (centres undefined),27,19*,0,-8,21,0.017*,0.066*,0.038,0.027*,?,0.016*
CCOC(=O)C1CCN(c2cc3c(cc2NC(=O)c2ccccc2F)n(C)c(=O)n3C)CC1,24,·,0,20,34,·,·,·,·,·,·
CCCCN1C[C@H](CSC)[C@@H](CC(=O)Nc2ccc(Br)cc2)C1=O,·,·,·,-2,·,·,·,·,·,·,·
COc1ccc(CC(=O)NC(=S)NNC(=O)COc2c(C)cccc2C)cc1,14,7.3*,2,9,-12,0.013*,0.038*,0.034,0.015*,?,0.012*
O=C(CSc1ccccn1)Nc1cccc(NC(=O)CSc2ccccn2)n1,-6,·,0,4,26,?,?,0.032,0.007,0.021,0.01
COc1ccc(C(c2nnnn2Cc2cccs2)N2CCN(c3ccccc3F)CC2)cc1 (centres undefined),6,-4.1*,0,-2,-7,0.0068,?,?,0.0076,0.018*,0.011
COc1ccc(C(=O)Nc2nncs2)cc1S(=O)(=O)N1CC(c2ccccc2)CC1=O (centres undefined),11,·,0,9,20,0.0063,0.0051,0.029,0.0075,?,0.011
CCOc1ccccc1NC(=O)C(=O)/C=C(\O)c1cc(OC)ccc1OC,40,5.8*,0,34,14,0.006,0.026*,0.036,0.022*,0.029*,0.014*
COc1cccc(NC(=S)NN=C2CCCCCC2)c1,9,39*,·,3,32,0.019*,0.1*,?,0.041*,0.05*,0.017*
CCCCOc1ccc(C(=O)N/C(=C\c2cccc([N+](=O)[O-])c2)C(=O)OCCC)cc1,-9,-0.34,0,-12,10,·,·,·,·,·,·
Cc1ccc(C2=NNC(c3cccc(F)c3)S2)cc1 (centres undefined),-18,10*,0,-20,-10,0.0062,?,0.03,0.0085,0.02,?
O=c1[nH]c(C2CCCN(S(=O)(=O)c3ccccc3F)C2)nc2c1nnn2Cc1ccccc1Cl (centres undefined),24,·,0,-2,11,·,·,·,·,·,·
CC1=NN(C(=O)c2ccc(Br)cc2)C(O)(C(F)(F)OC(F)(F)F)C1 (centres undefined),-4,6.1*,0,-1,18,0.0094,0.0099*,0.031,0.0088*,0.029*,?
O=C(O)CCN1C(=O)c2ccc(NC(=O)C(c3ccccc3)c3ccccc3)cc2C1=O,3,0.44,0,2,33,·,·,·,·,·,·
CCCCCCOc1ccc(N2C(=O)CC(N(CCc3ccc(S(N)(=O)=O)cc3)C(C)=O)C2=O)cc1 (centres undefined),-1,-0.27,0,-10,15,·,·,·,·,·,·
COC(=O)C1CCN(S(=O)(=O)c2cn(C)c(=O)n(C)c2=O)CC1,-3,-3.4*,0,7,14,0.0088,?,0.032,0.0077,0.021,0.011
O=C(O)CC/C(=C\c1ccccc1[N+](=O)[O-])c1nc2ccccc2s1,56,-4.1*,0,4,1,0.0092,0.0072,?,0.0065,0.012*,0.01
SMILES,Calb FLC,Cl transport mod,Efflux pump mplx,Cardio protect,PHOSPHO1 inh,KCC2 secondary,KCC2 bumet counter,KCC2 secondary2,HEK counter1,KCC2 ouabain,HEK293 Tl flux2
N#Cc1c2c(c(-c3ccco3)[nH]c1=O)CCCC2,-6,0.72,0,2,-6,·,·,·,·,·,·
O=C(C[C@@H]1C/C=C\CCC(=O)O[C@H](c2ccccc2)CNC1=O)N[C@H](CO)Cc1ccccc1,·,·,0,7,·,·,·,·,·,·,·
C=CCn1c(O)c(N=NC(=S)Nc2ccccc2F)c2cc(S(=O)(=O)N3CCOCC3)ccc21,71,64*,0,16,-13,0.018*,0.05*,0.038,0.056*,0.049*,0.02*
Cc1ccc(S(=O)(=O)NC2CCSC2=O)cc1C (centres undefined),·,·,0,9,·,·,·,·,·,·,·
CCOc1ccc(Nc2ccc([N+](=O)[O-])c3nonc23)cc1,71,·,0,-12,·,·,·,·,·,·,·
CCOCCCNC(=O)Cn1nc(Cc2ccncc2)c2ccccc2c1=O,-5,·,0,-3,16,·,·,·,·,·,·

# Source: PubChem BioAssay (several laboratories)
